Compound activity from PubChem.
Shown are actives, neighbours in structure and some others; about 1.4% of the full set was active somewhere.
Mtb hypoxia inh = PubChem AID 1159583 | fluorescence inhibition, % (test concentration not listed) | M. tuberculosis hypoxia-regulated fluorescent reporter, fluorescence | actives 0.1% (n = 300,000); in the data active = fluorescence inhibition mostly above about 23%, no sharp cut-off; inactive = mostly below about 17%
PrPC surface inh = inhibitors of human cell surface prion protein PrPC, primary screen, cell-based, TR-FRET | inhibition, % at 13.8 µM | TR-FRET read-out | actives 0.43% (n = 370,000) | Major prion protein (Homo sapiens), P04156; in the data active = inhibition above about 24%
BJeLR viability = MLPCN primary cell-based screen for lethality selective to Ras in HRASV12 cells. BJeLR (HRASV12) viability, CellTiter-Glo ATP luminescence, 48 h. inhibition, % (test concentration not listed). actives 0.17% (n = 300,000). AID 1554, 2009; in the data active = inhibition above about 50%
PrP 5UTR inh = inhibition of PrP 5' UTR reporter expression. cell-based PrP 5' UTR mRNA reporter, plate reader. inhibition, % (no concentration beside the values). actives 0.35% (n = 340,000). AID 488862, 2010; in the data active = inhibition above about 52%
SARS 3CLpro inh = SARS-CoV 3CLpro protease inhibitors, primary screen, biochemical, quenched FRET; inhibition, % at 6 µM; recombinant SARS-CoV 3CLpro, quenched FRET peptide cleavage; actives 0.14% (n = 290,000); in the data active = inhibition above about 12%
RecA splice inh = Mtb RecA intein splicing inhibitors, primary screen, biochemical, fluorescence, HTS; inhibition, % (test concentration not listed); actives 0.75% (n = 290,000); cell-free RecA intein splicing; Protein RecA (Mycobacterium tuberculosis (strain ATCC 25618 / H37Rv)), P9WHJ3; in the data active = inhibition above about 30%
Target sequence (P9WHJ3 whole entry, looked up, canonical isoform): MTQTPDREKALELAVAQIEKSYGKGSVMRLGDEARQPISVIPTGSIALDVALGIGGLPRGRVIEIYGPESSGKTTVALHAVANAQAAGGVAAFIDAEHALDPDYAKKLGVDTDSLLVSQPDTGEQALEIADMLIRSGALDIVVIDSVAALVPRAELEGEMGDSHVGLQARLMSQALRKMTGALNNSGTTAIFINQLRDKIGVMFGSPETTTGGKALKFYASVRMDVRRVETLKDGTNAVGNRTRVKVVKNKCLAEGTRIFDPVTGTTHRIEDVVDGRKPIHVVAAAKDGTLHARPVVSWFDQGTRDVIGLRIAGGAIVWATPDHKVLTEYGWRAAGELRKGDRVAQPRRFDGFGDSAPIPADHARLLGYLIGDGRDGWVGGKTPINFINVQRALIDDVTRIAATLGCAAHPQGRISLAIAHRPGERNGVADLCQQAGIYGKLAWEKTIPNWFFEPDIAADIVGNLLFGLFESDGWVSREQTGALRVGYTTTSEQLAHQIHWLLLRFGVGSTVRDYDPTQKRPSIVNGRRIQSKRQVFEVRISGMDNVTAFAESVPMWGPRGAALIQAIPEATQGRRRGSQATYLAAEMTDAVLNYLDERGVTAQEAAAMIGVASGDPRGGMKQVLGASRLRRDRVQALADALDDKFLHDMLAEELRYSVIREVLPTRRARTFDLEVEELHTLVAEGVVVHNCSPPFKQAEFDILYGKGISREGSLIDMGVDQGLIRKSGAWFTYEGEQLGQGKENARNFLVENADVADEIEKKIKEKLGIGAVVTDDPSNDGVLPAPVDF
PrPC TRFRET cf = confirmation of inhibitors of cell surface human prion protein, confirmation, cell-based, TR-FRET; shares compounds with PrPC surface inh; cell surface PrPC level; inhibition, % at 13.8 µM; actives 65% (n = 1,500); AID 743200, 2013; in the data active = inhibition above about 25%
LD9 cytotox = cytotoxicity in LD9 cells, cytotoxicity control for cell surface PrPc inhibitor project, cell-based, luminescence, high throughput | shares compounds with PrPC surface inh | luminescence viability | inhibition, % at 13.8 µM | actives 29% (n = 1,500) | AID 743201, 2013; in the data active = inhibition above about 9.5%
Each line names hits and unclear results; the compound was inactive in the other large screens (follow-up assays come after a bar, where shown).

NC(=NOC(=O)CCCC(=O)O)c1ncc(C(F)(F)F)cc1Cl	none (no result: PrPC surface inh, BJeLR viability, PrP 5UTR inh, SARS 3CLpro inh, RecA splice inh)
CCOc1ccccc1N1CCN(C(=O)c2ccccc2)CC1	none
O=C(Nc1ccc(Cn2cccn2)cc1)c1ccc(COc2cccc(Br)c2)cc1	PrPC surface inh 28 (no result: Mtb hypoxia inh) | PrPC TRFRET cf 26 | LD9 cytotox inactive
CCCC(=O)Nc1ccc(C(=O)NNC(=S)NC(=O)c2ccc(Br)o2)cc1	PrPC surface inh 32 | PrPC TRFRET cf inactive | LD9 cytotox inactive
N#C/C(=N/Nc1ccc(OC(F)(F)F)cc1)C(N)=S	PrPC surface inh 26 (no result: Mtb hypoxia inh) | PrPC TRFRET cf 38 | LD9 cytotox 28
CCc1nc2ccccc2[nH]c1=O	PrPC surface inh 37 | PrPC TRFRET cf inactive | LD9 cytotox inactive
CCn1nc(-c2cccs2)nc2c(=O)n(C)c(=O)nc1-2	none (no result: PrPC surface inh, BJeLR viability, SARS 3CLpro inh, RecA splice inh)
CCCCOc1ccc(/C(O)=C2/C(=O)C(=O)N(Cc3cccnc3)C2c2ccncc2)c(C)c1 (stereo not given)	PrPC surface inh 44.8 | PrPC TRFRET cf 70.5 | LD9 cytotox inactive
COc1ccc(Cl)cc1N/C(N)=N/c1nc(C)cc(=O)[nH]1	PrPC surface inh 32 | PrPC TRFRET cf inactive | LD9 cytotox inactive
CC1(C)Cc2c(sc(NC(=O)c3ccc(C(=O)c4ccccc4)cc3)c2C(N)=O)C(C)(C)N1	PrPC surface inh 36 | PrPC TRFRET cf inactive | LD9 cytotox 19
COc1ccccc1-c1ncn(Cc2cccc(-c3ccccc3)c2)c1CC(C)C	PrPC surface inh 27.2 (no result: Mtb hypoxia inh, BJeLR viability, PrP 5UTR inh, SARS 3CLpro inh, RecA splice inh) | PrPC TRFRET cf inactive | LD9 cytotox inactive
c1ccc(NN=C(Cc2ncc[nH]2)c2ccccc2)cc1	none (no result: PrPC surface inh, BJeLR viability, PrP 5UTR inh, SARS 3CLpro inh, RecA splice inh)
CCc1c(C)nc2c(Br)cccc2c1SCCC#N	PrPC surface inh 64.0 | PrPC TRFRET cf 89.6 | LD9 cytotox inactive
COc1ccccc1CNC(=O)CC(C)=NNC(=O)Cc1ccc(Cl)cc1	none (no result: PrPC surface inh, BJeLR viability, PrP 5UTR inh, SARS 3CLpro inh, RecA splice inh)
CC(=O)C1C(c2ccccc2)NC(=O)N(Cc2ccccc2)C1C (stereo not given)	none (no result: PrPC surface inh, BJeLR viability, PrP 5UTR inh, SARS 3CLpro inh, RecA splice inh)
O=[N+]([O-])c1ccc(-[n+]2c(-c3ccccc3)cc(-c3ccccc3)cc2-c2ccccc2)cc1	none
CNC(=O)c1c2c(nc3ccc(Br)cc13)CCCC2	PrPC surface inh 25 | PrPC TRFRET cf 35 | LD9 cytotox inactive
O=C1C(Cc2ccccc2)NCCCCC(c2ccc(Cl)cc2)N1Cc1ccccc1 (stereo not given)	none (no result: PrPC surface inh, BJeLR viability, PrP 5UTR inh, SARS 3CLpro inh, RecA splice inh)
CCN(CC)S(=O)(=O)c1ccc(C(=O)NCc2ccc3c(c2)cc(C)n3C)cc1	PrPC surface inh 36.2 | PrPC TRFRET cf inactive | LD9 cytotox inactive
Cc1ccc(Nc2c(-c3ccccn3)nc3cccc(C)n23)cc1	PrPC surface inh 29.9 | PrPC TRFRET cf inactive | LD9 cytotox 40.2
O=C(Nc1ccc(F)cc1)Nc1cc(OCC(F)(F)F)cc(OCC(F)(F)F)c1	PrPC surface inh 44 | PrPC TRFRET cf 44 | LD9 cytotox 27
O=C(C[n+]1cccc(C=NO)c1)N(Cc1ccccc1)Cc1ccccc1	none (no result: PrPC surface inh, BJeLR viability, PrP 5UTR inh, SARS 3CLpro inh, RecA splice inh)
CC(=O)OCCCNc1cc(Sc2ccc(C)cc2)c2nonc2c1[N+](=O)[O-]	none
CC(=O)NC(c1ccco1)c1ccc2cccnc2c1O (stereo not given)	none (no result: Mtb hypoxia inh, PrPC surface inh)
Cc1cc(C)c2sc(N(CCCN(C)C)C(=O)c3ccc(S(=O)(=O)N(C)Cc4ccccc4)cc3)nc2c1	none (no result: SARS 3CLpro inh)
CCCc1c(-c2ccc(F)cc2F)ncn1Cc1cccc(-c2ccccc2)c1	PrPC surface inh 29.9 (no result: Mtb hypoxia inh, BJeLR viability, PrP 5UTR inh, SARS 3CLpro inh, RecA splice inh) | PrPC TRFRET cf inactive | LD9 cytotox inactive
CCC(=O)NC(c1ccc(Cl)cc1Cl)c1ccc2cccnc2c1O (stereo not given)	PrPC surface inh 28 (no result: Mtb hypoxia inh) | PrPC TRFRET cf inactive | LD9 cytotox 25
CC(=NNC(=O)c1ccc(C)cc1C)c1ccc2c(c1)OCO2	none (no result: PrPC surface inh, BJeLR viability, PrP 5UTR inh, SARS 3CLpro inh, RecA splice inh)
CCc1c(-c2ccccc2OC)ncn1Cc1cccc(-c2ccccc2)c1	none (no result: Mtb hypoxia inh, BJeLR viability, PrP 5UTR inh, SARS 3CLpro inh, RecA splice inh)
CCn1c(=O)c(C(=O)NCc2ccc(OC)cc2)c(O)c2ccccc21	none
Cn1c(=O)c2cc(NC(=O)NCc3ccccc3)ccc2n1Cc1cccc(C(F)(F)F)c1	PrPC surface inh 25 (no result: Mtb hypoxia inh, BJeLR viability, PrP 5UTR inh, SARS 3CLpro inh, RecA splice inh) | PrPC TRFRET cf inactive | LD9 cytotox inactive
COc1cccc2sc3cc(NCc4ccc(C)o4)ccc3c(=O)c12	PrPC surface inh 37 (no result: Mtb hypoxia inh, BJeLR viability, SARS 3CLpro inh, RecA splice inh) | PrPC TRFRET cf 83 | LD9 cytotox inactive
Cc1ccc2c(c1)NC(=O)[C@@]1(C)C(c3ccccc3)C3COc4ccc(Cl)cc4C3N1C2=O (stereo not given in full)	none (no result: PrPC surface inh, BJeLR viability, PrP 5UTR inh, SARS 3CLpro inh, RecA splice inh)
Cc1cccc(CN2CCN(CCCc3ccccc3)CC2)c1	none (no result: PrPC surface inh, PrP 5UTR inh)
CCOc1cc(C2Nc3ccccc3C(=O)N2c2ccccc2)c(Br)cc1OCC(=O)O (stereo not given)	PrPC surface inh 93 | PrPC TRFRET cf 63 | LD9 cytotox inactive
O=C(NCCOc1ccccc1)c1ccccc1Cl	none
CN(C)S(=O)(=O)c1ccc(N2CCCC2)c(C(=O)Nc2nc3ccc(F)cc3s2)c1	none
CC(=O)c1cccc(Nc2nc(-c3ccccc3)nc3ccccc23)c1	none
Cc1cccc(/C=N/NC(=O)c2c(-c3ccccc3)noc2C)c1O	PrPC surface inh 26 (no result: Mtb hypoxia inh, RecA splice inh) | PrPC TRFRET cf inactive | LD9 cytotox inactive
CC(C)(C=NNC(=O)CSCc1ccc(Cl)cc1)CCC#N	none (no result: PrPC surface inh, BJeLR viability, PrP 5UTR inh, SARS 3CLpro inh, RecA splice inh)
COc1ccc(/C=C\C(=O)NCc2ccc3c(c2)cc(C)n3C)cc1OC	PrPC surface inh 81 | PrPC TRFRET cf 59 | LD9 cytotox inactive
CCOc1ccc(C2NC(=O)NC(c3ccccc3)=C2C(C)=O)cc1OC (stereo not given)	PrPC surface inh 26.6 | PrPC TRFRET cf inactive | LD9 cytotox inactive
COc1ccc(C(=O)NN=C(C)c2cccc(NC(=O)C(F)(F)F)c2)cc1	none (no result: PrPC surface inh, BJeLR viability, PrP 5UTR inh, SARS 3CLpro inh, RecA splice inh)
CCCn1c(=O)[nH]c(=O)c2c1nc(-c1ccccc1OC(F)F)n2CCOC	none
Cc1ccc(C(=O)NNC(=S)NC(=O)COc2ccccc2)cc1	none
C=C(CCC(O)C(C)(C)O)C1CC[C@]2(C)C1CCC1[C@@]3(C)CCC(=O)C(C)(C)C3CC[C@]12C (stereo not given in full)	none (no result: PrPC surface inh, BJeLR viability, PrP 5UTR inh, SARS 3CLpro inh, RecA splice inh)
Cc1cc2cc(CNC(=O)c3ccc(S(=O)(=O)N4CCCCC4)cc3)ccc2n1C	PrPC surface inh 39.3 | PrPC TRFRET cf inactive | LD9 cytotox inactive
O=S(=O)(Nc1ccc(Cc2ccncc2)cc1)c1ccc(Br)s1	none
COC(=O)C1=C(c2cccc(C#N)c2)CC2CCC1N2C(=O)NCC1CC1 (stereo not given)	none (no result: PrPC surface inh, BJeLR viability, PrP 5UTR inh, SARS 3CLpro inh, RecA splice inh)
